# Data reported in PubChem BioAssay AID588727 (Southern Research Specialized Biocontainment Screening …, 2011).
# Among all 350,000 compounds or so, about 450 (0.13%) were called active. The rule behind the calls is not given here. Only a sample is shown. Entries with a potency or affinity are not part of this list.
# Experiment: inhibitors of VEEV TC-83 cytopathic effect, confirmation, Vero cells (AID 588727)
# Details: VEEV TC-83 cytopathic effect inhibition, at 20 µM
# [1] = stronger effect = higher value unless noted
# [2] = measured here: 10K pilot screen inhibition, stronger effect = higher value
structure (smiles),measurement,setting,value
O=C(O)c1cc(S(=O)(=O)Nc2cccc(S(=O)(=O)N3CCCC3)c2)ccc1Cl,inhibition,[1],0.74% (inactive)
Cc1ccc(C(=O)Nc2cccnc2Oc2ccc(Cl)cc2)cc1,inhibition,[1],7.89% (inactive)
O=C(O)c1ccc(Cl)c(S(=O)(=O)N(Cc2ccccc2)c2ccccc2Cl)c1,inhibition,[1],inactive
CCC(O)CC(C(=O)NNc1ccccc1)C(=O)NNc1ccccc1 (configuration not stated),inhibition,stronger effect = higher value,1.75% (inactive)
same,inhibition,[2],1.77%
COc1ccc(OCc2cc(/C=N\NC(=O)c3ccccc3)ccc2OC)cc1,inhibition,[1],7.93% (inactive)
COc1cccc(NC(=O)[C@H](Cc2ccccc2)NC(=O)[C@@H]2Cc3ccccc3CN2)c1,inhibition,[1],2.9% (inactive)
COc1cccc(NC(=O)[C@H](CC(C)C)NC(=O)[C@@H]2Cc3ccccc3CN2)c1,inhibition,[1],0.34% (inactive)
Fc1ccccc1CSc1ncnc2c1ncn2C1CCCCO1 (configuration not stated),inhibition,[1],4.89% (inactive)
c1ccc(CSc2ncnc3c2ncn3C2CCCCO2)cc1 (configuration not stated),inhibition,[1],4.13% (inactive)
CCOC(=O)C1CCC(=O)C1 (configuration not stated),inhibition,[1],0.89% (inactive)
Cn1c(CN2CCCCC2)nc2cc(NS(=O)(=O)c3ccc(F)cc3)ccc21,inhibition,[1],0.17% (inactive)
C#CCN(C[C@@H]1[C@@H](OC(=O)Nc2cccs2)[C@@H](OC(=O)Nc2cccs2)Cn2c(=O)n(CCCCCC)c(=O)n21)S(=O)(=O)c1ccc(C)cc1,inhibition,[1],inactive
C#CCN(C[C@@H]1[C@@H](OC(=O)NC2CC2)[C@@H](OC(=O)NC2CC2)Cn2c(=O)ccc(=O)n21)S(=O)(=O)c1ccc(C)cc1,inhibition,[1],0.49% (inactive)
COc1ccc(-c2c3c(=O)n(C)c(=O)n(C)c3cn2Cc2cccnc2)cc1,inhibition,stronger effect = higher value,1.95% (inactive)
same,inhibition,[2],1.55%
CC(C)=CCN1CCN(Cc2coc3ccc(C)cc3c2=O)CC1CCO (configuration not stated),inhibition,[1],0.54% (inactive)
Cc1ccc2nc(NC(=O)Cn3nc(C)c([N+](=O)[O-])c3C)sc2c1,inhibition,[1],5.1% (inactive)
CN1CCN(C(=O)N2c3ccccc3C=Cc3ccccc32)CC1,inhibition,[1],0.28% (inactive)
COCCNC(=O)c1cc2sc3ccccc3c2s1,inhibition,[1],3.33% (inactive)
CN(C)CCCNC(=O)c1cc2sc3ccccc3c2s1,inhibition,[1],0.94% (inactive)
O=C1/C(=C/c2cccs2)SC(=S)N1CC(=O)N1CCCCC1CCO (configuration not stated),inhibition,[1],2.22% (inactive)
COC(=O)C/C=C/N(Cc1ccccc1OC)S(=O)(=O)CCl,inhibition,[1],inactive
COc1ccc(NC2=C(NC(C)=O)C(=O)c3ccccc3C2=O)cc1,inhibition,[1],inactive
CN(C)c1ccc(NC2=C(Cl)C(=O)c3ccccc3C2=O)cc1,inhibition,[1],2.81% (inactive)
O=C(Nc1ccc2ccccc2c1)c1ccccc1[N+](=O)[O-],inhibition,[1],0.3% (inactive)
O=C(NC(=S)NCCN1CCOCC1)c1cccc(Cl)c1,inhibition,[1],2.05% (inactive)
O=S(=O)(NCC1CN(S(=O)(=O)c2c(F)cccc2F)C1)c1ccc2c(c1)OCCO2,inhibition,[1],0.08% (inactive)
COc1ccc(OC)c(Nc2nc(=O)c3cccnc3s2)c1,inhibition,[1],4.47% (inactive)
Cc1ccc(Nc2nc(=O)c3cccnc3s2)cc1,inhibition,[1],inactive
CC(=O)c1ccc(Nc2nc(=O)c3cccnc3s2)cc1,inhibition,[1],2.57% (inactive)
CC(=O)c1cccc(Nc2nc(=O)c3cccnc3s2)c1,inhibition,[1],3.68% (inactive)
COCOCCn1cc(CN2CCS(=O)(=O)N(Cc3ccc(-c4cccc(CO)c4)cc3)C(CC(C)C)C2=O)nn1 (configuration not stated),inhibition,[1],6.1% (inactive)
CCOC(=O)[C@@H]1[C@H]2COc3ccc(Br)cc3[C@@H]2N2C(=O)N(c3cccc(Cl)c3)C(=O)[C@]12C,inhibition,[1],inactive
CCOC(=O)C1=C(N)c2ccccc2CC1C(C)C (configuration not stated),inhibition,[1],inactive
CCOC(=O)C1=C(NC(=S)NC(=O)c2ccccc2)c2ccccc2CC1(C)CC (configuration not stated),inhibition,stronger effect = higher value,11.4% (inactive)
same,inhibition,[2],20.8%
CN1CCN(C(=O)c2ccc3c(c2)N(Cc2cccc(Cl)c2)C(=O)c2ccccc2S3(=O)=O)CC1,inhibition,[1],inactive
O=C(c1ccc2c(c1)N(Cc1ccc(F)cc1)C(=O)c1ccccc1S2(=O)=O)N1CCN(c2ccccn2)CC1,inhibition,[1],8.23% (inactive)
Cc1ccc(C(=O)N2CCN(c3ccccn3)CC2)cc1C,inhibition,[1],1.05% (inactive)
Cc1ccc(C)c(CN2C(=O)c3ccccc3S(=O)(=O)c3ccc(C(=O)N4CCN(C)CC4)cc32)c1,inhibition,[1],0.5% (inactive)
CC(=O)C(=Nc1cccc(Cl)c1)NNc1ccccc1C,inhibition,[1],inactive
CC(=O)Nc1ccc(C(=O)OCC(=O)c2cccc([N+](=O)[O-])c2)cc1,inhibition,[1],0.91% (inactive)
O=C(C[n+]1cccc(NC(=O)c2ccccc2)c1)c1cccc([N+](=O)[O-])c1,inhibition,[1],inactive
CCOC(=O)C1=C(COC(=O)c2cccc(NC(C)=O)c2)NC(=O)NC1C (configuration not stated),inhibition,[1],1.96% (inactive)
CCOC(=O)Cn1c(S(=O)(=O)Cc2cccc(F)c2)nc(-c2ccccc2)c1-c1ccccc1,inhibition,[1],3.2% (inactive)
C#CCn1c(S(=O)(=O)Cc2ccc(OC)cc2)nc(-c2ccccc2)c1-c1ccccc1,inhibition,[1],0.79% (inactive)
CCOC(=O)Cn1c(S(=O)(=O)Cc2ccc(F)cc2)nc(-c2ccccc2)c1-c1ccccc1,inhibition,[1],5.03% (inactive)
C#CCn1c(S(=O)(=O)Cc2ccccc2Cl)nc(-c2ccccc2)c1-c1ccccc1,inhibition,[1],1.45% (inactive)
COC(=O)c1ccccc1-c1ccc(/C=N/Nc2nc(N3CCCC3)nc(N3CCCC3)n2)o1,inhibition,[1],9.1% (inactive)
COc1ccc(S(=O)(=O)N2CCCc3ccccc32)cc1OC,inhibition,[1],inactive
Cc1c(OCC(=O)N(C)C)ccc2c(-c3ccccc3)cc(=O)oc12,inhibition,[1],2.42% (inactive)
Cn1cccc1C(=O)NC(=O)COC(=O)c1ccc(S(C)(=O)=O)cc1,inhibition,[1],1.82% (inactive)
CCOC(=O)c1cc(-c2ccccc2)sc1NC(=O)C(C)(C)C,inhibition,[1],0.72% (inactive)
O=C(Nc1sc(-c2ccccc2)cc1C(=O)O)c1ccccc1,inhibition,[1],inactive
COC(=O)C1=C(CSCc2ccccc2)NC(=O)NC1c1cc(C)ccc1C (configuration not stated),inhibition,[1],1.95% (inactive)
CNC(=S)Nc1ccc(-c2nc3ccc(C)cc3s2)cc1,inhibition,[1],5.72% (inactive)
CCC(C)(C)NC(=S)Nc1ccc(-c2nc3ccc(C)cc3s2)cc1,inhibition,[1],1.78% (inactive)
CCOC(=O)c1c(C)oc(NC(=O)CCl)c1C(=O)OCC,inhibition,[1],1.19% (inactive)
Cc1cc(C(=O)Nc2c(C)nn(Cc3ccccc3Cl)c2C)no1,inhibition,[1],1.51% (inactive)
Cc1nn(Cc2ccc(Cl)cc2)c(C)c1NC(=O)c1cc(C(C)C)on1,inhibition,[1],0.91% (inactive)
CNC(=O)c1cc(S(=O)(=O)Nc2ccc3c(c2)OCCO3)ccc1C,inhibition,[1],0.34% (inactive)
C#CCOCCOCCOCCNc1nc(OC)nc(N2CCN(C(=O)[C@H](CCC(=O)O)n3cc(C(N)CO)nn3)CC2)n1 (some centres not stated),inhibition,[1],1.77% (inactive)
CN1CCN(CC(=O)Nc2cc(N3CCOCC3)ccc2[N+](=O)[O-])CC1,inhibition,[1],0.32% (inactive)
Cc1c(CCO)c(=O)[nH]n1S(=O)(=O)c1ccc(F)cc1,inhibition,[1],inactive
Cc1c(CCO)c(=O)[nH]n1C(=O)c1ccc(F)cc1,inhibition,[1],0.71% (inactive)
CN1C(=O)C2(NCCc3c2[nH]c2ccccc32)c2ccccc21 (configuration not stated),inhibition,[1],1.48% (inactive)
CC1=CC(C)(C)N2C(=O)C3(NCCc4c3[nH]c3ccccc43)c3cccc1c32 (configuration not stated),inhibition,[1],0.24% (inactive)
CCn1cc([N+](=O)[O-])c(C(=O)Nc2ccn(C34CC5CC(CC(C5)C3)C4)n2)n1,inhibition,[1],0.69% (inactive)
Cn1cc([N+](=O)[O-])c(C(=O)Nc2ccc(C(=O)N3CCCCC3)cc2)n1,inhibition,[1],10.8% (inactive)
Cn1ncc([N+](=O)[O-])c1C(=O)Nc1ccc(C2CCCCC2)cc1,inhibition,[1],2.86% (inactive)
Cc1nn(C)c(C(=O)Nc2ccn(C34CC5CC(CC(C5)C3)C4)n2)c1[N+](=O)[O-],inhibition,[1],0.3% (inactive)
CCOc1ccc(S(=O)(=O)N2CCCCC2)cc1NC(=O)C1=COCCO1,inhibition,[1],10.1% (inactive)
O=C1NC2=C(C(=O)CCC2)C(c2ccc([N+](=O)[O-])cc2)N1 (configuration not stated),inhibition,[1],inactive
NS(=O)(=O)c1ccc(CNC(=O)c2cccc(S(=O)(=O)N3CCc4ccccc43)c2)cc1,inhibition,[1],2.16% (inactive)
COc1cc2c(cc1OC)CN(C(=O)c1cccc(S(=O)(=O)N(C)C)c1)CC2,inhibition,[1],1.42% (inactive)
O=C(c1cccc(S(=O)(=O)N2CCc3ccccc32)c1)N1CCOCC1,inhibition,[1],1.59% (inactive)
COc1ccc(N2CCN(C(=O)c3cccc(S(=O)(=O)N4CCc5ccccc54)c3)CC2)cc1,inhibition,[1],4.71% (inactive)
COc1ccccc1N1CCN(C(=O)c2cccc(S(=O)(=O)N3c4ccccc4CC3C)c2)CC1 (configuration not stated),inhibition,[1],5.41% (inactive)
O=C(c1cccc(S(=O)(=O)N2CCc3ccccc32)c1)N1CCc2ccccc2C1,inhibition,[1],6.28% (inactive)
CN(CC(=O)Nc1ccccc1Br)C(=O)c1cccc(S(=O)(=O)N2CCc3ccccc32)c1,inhibition,[1],7.03% (inactive)
CC(=O)N1CCN(C(=O)c2cccc(S(=O)(=O)N3c4ccccc4CC3C)c2)CC1 (configuration not stated),inhibition,[1],inactive
CC(C)OC(=O)CSc1nnc(CNc2ccc(Cl)cc2)n1Cc1ccccc1,inhibition,[1],inactive
Cc1cc(/N=C/C=C2/N(C)c3ccccc3C2(C)C)n(CCC#N)n1,inhibition,[1],1.39% (inactive)
CC(=O)Nc1c2c(nn1-c1cccc(Cl)c1)CS(=O)(=O)C2,inhibition,[1],inactive
O=C(COC(=O)/C=C/c1ccc(F)cc1)NC1CCCC1,inhibition,[1],2.24% (inactive)
Cn1nnnc1Sc1ncnc2scc(-c3ccc(C(F)(F)F)cc3)c12,inhibition,[1],inactive
CCCCCC1CC(CC(=O)Nc2ccc([N+](=O)[O-])cc2)OC1=O (configuration not stated),inhibition,[1],inactive
NC(=NC1CCCCC1)c1ccc(Cl)cc1,inhibition,[1],0.26% (inactive)
CCCCn1c(=O)[nH]c(=O)c2c1nc(CN(C)Cc1cccc(OC)c1OC)n2CCC,inhibition,[1],6.28% (inactive)
CCCCCC(=O)N1C[C@@H](n2cc(COC(=O)c3ccccc3)nn2)[C@H](O)C[C@@H]1c1ccc(OC)cc1,inhibition,[1],0.24% (inactive)
Cc1cccc(-n2ncc3c(N4CC(C)CC(C)C4)ncnc32)c1 (configuration not stated),inhibition,[1],1.8% (inactive)
